# Results reported in the antibiotic and cytotoxicity screens of Wong et al. (2023).
# The campaign covered roughly 39,000 compounds. About 3,300 (8.5%) were called active. Many of the other results were omitted from the sample, so actives are more common in it than they were.
# Tested on: HepG2
# Experiment: cytotoxicity call (relative viability < 0.9)
# Details: 10 µM
row,Compound,cytotoxicity call
1,Nc1cccc(O)c1,inactive
2,CCOC(=O)Cn1cnc2ccccc2c1=O,inactive
3,CC(C)NC(=O)N(C)C[C@H]1OCCCC[C@H](C)Oc2ccc(NC(=O)Nc3ccc(F)cc3)cc2C(=O)N([C@H](C)CO)C[C@@H]1C,inactive
4,COc1ccccc1NC(=O)Nc1ccc2c(c1)C(=O)N(C)C[C@@H](OC)[C@H](C)CN(Cc1ccccc1Cl)[C@H](C)CO2,inactive
5,C[C@@H]1CCCCO[C@@H](CN(C)C(=O)Nc2ccc(C(F)(F)F)cc2)[C@@H](C)CN([C@H](C)CO)C(=O)c2cc(N(C)C)ccc2O1,inactive
6,CS(=O)(=O)Nc1ccc2oc3c(OC(F)F)ccc(C(=O)Nc4c(Cl)cncc4Cl)c3c2c1,inactive
7,O=C(CCCl)NCCc1ccccc1,inactive
8,COc1ccc(S(=O)(=O)N(C)C[C@H]2OCCCC[C@H](C)Oc3ccc(NC(=O)Nc4c(C)noc4C)cc3C(=O)N([C@@H](C)CO)C[C@H]2C)cc1,active
9,C[C@H]1CN([C@@H](C)CO)C(=O)c2cc(NC(=O)CCC(F)(F)F)ccc2O[C@H]1CN(C)Cc1ccc(Cl)c(Cl)c1,inactive
10,Cc1ccccc1S(=O)(=O)N1C[C@H](O)COC[C@H]2O[C@@H](CC(=O)N3CCC(Cc4ccccc4)CC3)CC[C@@H]21,active
11,C[C@@H]1CCCCO[C@@H](CN(C)Cc2ccc(C(F)(F)F)cc2)[C@@H](C)CN([C@@H](C)CO)C(=O)c2cc(NC(=O)C3CCCCC3)ccc2O1,inactive
12,COc1ccc(NC(=O)Nc2ccc3c(c2)C(=O)N([C@@H](C)CO)C[C@@H](C)[C@H](CN(C)C(=O)Nc2cccc4ccccc24)OCCCC[C@@H](C)O3)cc1,inactive
13,COc1cc2c(cc1OC)-c1cc3ccc(OC)c(OC)c3c[n+]1CC2.[Cl-],inactive
14,C[C@@H]1CN([C@@H](C)CO)C(=O)c2cc(NC(=O)Nc3ccc(F)cc3)ccc2O[C@@H]1CN(C)Cc1ccc(Cl)c(Cl)c1,active
15,C[C@H]1CCCCO[C@H](CN(C)S(=O)(=O)c2cn(C)cn2)[C@@H](C)CN([C@@H](C)CO)C(=O)c2cc(NC(=O)CCCN(C)C)ccc2O1,inactive
16,C[C@H](CO)N1C[C@H](C)[C@H](CN(C)S(=O)(=O)c2ccc(F)cc2)Oc2ncc(C#CC(C)(C)O)cc2C1=O,inactive
17,COc1ccc(NC(=O)Nc2ccc3c(c2)C(=O)N([C@@H](C)CO)C[C@@H](C)[C@@H](CN(C)S(=O)(=O)c2ccc(OC)cc2)OCCCC[C@H](C)O3)cc1,inactive
18,Cc1cc(C(=O)N2CCCC[C@@H]2CCOc2cccc(CN(C)Cc3cccc4cccnc34)c2)c(=O)[nH]c1C,inactive
19,C[C@H](CO)N1C[C@H](C)[C@@H](CN(C)Cc2ccc3c(c2)OCO3)OCCCC[C@H](C)Oc2ccc(NC(=O)NC3CCCCC3)cc2C1=O,inactive

row,Compound,cytotoxicity call
1,C[C@H](CO)N1C[C@H](C)[C@@H](CN(C)Cc2ccc(-c3ccccc3)cc2)Oc2c(NS(=O)(=O)c3cccs3)cccc2C1=O,inactive
2,COc1ccc(NC(=O)N(C)C[C@@H]2OCCCC[C@@H](C)Oc3ccc(NC(=O)NC(C)C)cc3C(=O)N([C@@H](C)CO)C[C@H]2C)cc1,inactive
3,CCCN(C)C[C@@H]1OCCCC[C@@H](C)Oc2ccc(NC(=O)C3CCCCC3)cc2C(=O)N([C@@H](C)CO)C[C@@H]1C,inactive
4,C[C@@H]1CN([C@@H](C)CO)C(=O)c2cc(NC(=O)C3CCCCC3)ccc2O[C@@H](C)CCCCO[C@@H]1CN(C)CC1CCCCC1,inactive
5,C[C@@H]1CCCCO[C@@H](CN(C)CC2CC2)[C@@H](C)CN([C@H](C)CO)C(=O)c2cc(NS(=O)(=O)c3cn(C)cn3)ccc2O1,inactive
6,COc1c(O)cc2oc3cc(O)c(CC=C(C)C)c(O)c3c(=O)c2c1CC=C(C)C [alpha-MANGOSTIN ],active
7,C[C@H](CO)N1C[C@H](C)[C@@H](CN(C)C(=O)Nc2cccc3ccccc23)Oc2ccc(NS(=O)(=O)c3cccs3)cc2C1=O,inactive
8,O=C(C[C@@H]1CC[C@@H]2[C@H](COC[C@H](O)CN2C(=O)c2ccccn2)O1)NC1CCC1,inactive
9,C[C@H]1CN([C@@H](C)CO)C(=O)c2cccc(NS(=O)(=O)c3ccc(Cl)cc3)c2O[C@H]1CN(C)Cc1ccc(C(=O)Nc2ccccc2N)cc1,inactive
10,C[C@@H]1COC(=O)[C@@H](NC(=O)OCC2c3ccccc3-c3ccccc32)CC=CC[C@H](CC(=O)NCCO)C(=O)N1,inactive
11,Clc1ccc(COC(Cn2ccnc2)c2ccc(Cl)cc2Cl)cc1.O=[N+]([O-])O (stereo not drawn),active
12,C[C@H](CO)N1C[C@H](C)[C@@H](CN(C)Cc2ccc(-c3ccccc3)cc2)Oc2ccc(NS(=O)(=O)c3ccc(F)cc3)cc2C1=O,active
13,COc1ccc(CN(C)C[C@H]2OCCCC[C@H](C)Oc3ccc(NC(=O)Nc4ccc(F)cc4)cc3C(=O)N([C@@H](C)CO)C[C@@H]2C)cc1,inactive
14,C[C@@H]1CN([C@H](C)CO)C(=O)c2cc(NC(=O)Nc3ccc(F)cc3)ccc2O[C@H]1CN(C)C(=O)Nc1ccc(C(F)(F)F)cc1,inactive
15,O=C(CCCCCNC(=O)OC[C@]12N=C3SCc4ccccc4CN3[C@H](c3ccccc3O1)[C@H]2COC(=O)c1ccccc1)NO,inactive
16,C[C@H]1CN([C@@H](C)CO)C(=O)c2cc(NS(=O)(=O)c3ccc(Cl)cc3)ccc2O[C@@H]1CN(C)S(C)(=O)=O,inactive
17,COc1ccc(OC)c(S(=O)(=O)N2[C@@H]3CC[C@@H](C3)[C@H]2c2nc3cccc(OCc4ccc(F)cc4)c3[nH]2)c1,inactive
18,C[C@@H]1CCCCO[C@@H](CN(C)C(=O)Nc2ccccc2)[C@H](C)CN([C@H](C)CO)C(=O)c2cc(NC(=O)Nc3ccc(C(F)(F)F)cc3)ccc2O1,inactive
19,CC(CCC(=O)O)C1CCC2C3C(O)CC4CC(O)CCC4(C)C3CCC12C (stereo not drawn),inactive
